The record followed here is PubChem BioAssay.

The test system of assay [1] is XIP peptide (Xip251-270) binding. Description: XIP fragment 251-270 binding compounds – biochemical, small-molecule microarray, fluorescence 635/667 nm, 0.1 µg/mL protein, primary screen (AID 1182). Conditions: fluorescent protein binding, 635 nm, higher = more signal, called active from +8 up or from −8 down.
In another assay the test system is XIP peptide (Xip251-270). Description: compounds binding XIP fragment 251-270 – biochemical, small-molecule microarray, fluorescence 635/667 nm, 0.5 µg/mL protein, primary screen (AID 1183). Conditions: fluorescence 635 nm, higher = more signal.
Assay [2] can be described thus: blood-stage malaria parasite viability loss – strain 3D7, DAPI fluorescence, 100 nL, primary screen (AID 1184).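 Note: parasites grown inside human red blood cells in medium with human serum.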 Particulars: P. falciparum 3D7 growth, 3 d, higher = more signal.
The target in assay [3] is Homeobox protein Hox-A13 (Mus musculus) (UniProt Q62424). Nature of the assay: disruptors of Hoxa13 oligonucleotide interaction – biochemical, fluorescence polarization, labeled oligonucleotide, primary screen (AID 1185). Particulars: Hoxa13:DNA binding, 15 min, higher = more signal, called active from +8 up or from −8 down.
The nature of assay [4]: blockers of DNA damage checkpoint Chk1 activation – imaging, HeLa, hydroxyurea, phospho-Chk1 antibody, percent positive cells, primary screen (AID 1186). Particulars: hydroxyurea-induced phospho-Chk1 immunofluorescence imaging, higher = more signal.
The nature of assay [5]: blockers of DNA damage checkpoint Chk1 activation – imaging, HeLa, hydroxyurea, phospho-Chk1 nuclear intensity, primary screen (AID 1187). Particulars: hydroxyurea-induced phospho-Chk1 immunofluorescence imaging, higher = more signal.

The source made the active and inactive calls. Unless noted, the rule behind the calls is not given here.

Chain of Homeobox protein Hox-A13 (Mus musculus) (Q62424 whole entry, looked up): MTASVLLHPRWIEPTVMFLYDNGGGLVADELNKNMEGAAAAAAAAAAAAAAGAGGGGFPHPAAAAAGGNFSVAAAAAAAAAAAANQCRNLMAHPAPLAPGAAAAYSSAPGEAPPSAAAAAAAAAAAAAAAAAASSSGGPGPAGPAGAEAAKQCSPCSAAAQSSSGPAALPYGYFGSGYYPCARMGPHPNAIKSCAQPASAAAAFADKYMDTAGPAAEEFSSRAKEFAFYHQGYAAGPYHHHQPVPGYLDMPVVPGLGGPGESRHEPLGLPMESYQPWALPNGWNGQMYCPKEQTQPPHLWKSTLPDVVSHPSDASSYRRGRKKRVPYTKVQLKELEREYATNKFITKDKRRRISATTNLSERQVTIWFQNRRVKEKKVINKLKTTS

Regarding `C=CCNC(=O)[C@@H]1[C@H]2C(=O)O[C@H](c3ccccc3)[C@H](c3ccccc3)N2[C@H](c2ccc(O)cc2)[C@@]12C(=O)N(C(=O)OCCOC)c1ccccc12`, the composite z-score in assay [1] is 2.55 (inactive); with XIP peptide (Xip251-270), 0.525. Further, the z-score is -2.07 in assay [2], -2.07 (inactive) in assay [3], 0.209 (inactive) in assay [4] and 0.354 (inactive) in assay [5].

Take `CC(C)(C)N1CC=CC23O[C@@H]4/C=C\CCCOC(=O)C4[C@H]2C(=O)N(CCO)[C@@H]3C1=O` (some centres not stated): the composite z-score in assay [1] was -0.0146 (inactive); in the assay on XIP peptide (Xip251-270), 0.368. Further, the z-score was -1.38 in assay [2], -4.95 (inactive) in assay [3], 0.205 (inactive) in assay [4] and 0.299 (inactive) in assay [5].

Turning to `O=C1O[C@H](c2ccccc2)[C@H](c2ccccc2)N2[C@H]1[C@@H](C(=O)NC[C@H](O)c1ccccc1)[C@]1(C(=O)Nc3ccc(C#CCCO)cc31)[C@H]2c1ccc(O)cc1`, the results for the composite z-score (in assay [1]; in the assay with XIP peptide (Xip251-270)) were -0.105 (inactive) and 0.278, respectively. Besides, the z-score in assay [2] was -1.23; in assay [3], -0.545 (inactive); in assay [4], 0.289 (inactive); in assay [5] it was 0.0974 (inactive).

For the compound `CC1=C2[C@@H](CCc3ccccc3)OB(O)C[C@@H]2n2c(=O)n(-c3ccccc3)c(=O)n2C1`, the composite z-score is -0.105 (inactive) in assay [1] and 0.777 in the assay on XIP peptide (Xip251-270). The z-score in assay [2] was 1.65; in assay [3], -5.44 (inactive); in assay [4], -0.0397 (inactive); in assay [5] it was 0.208 (inactive).

Turning to `COc1ccc([Si](C)(C)[C@@H]2[C@@H](CCn3cc([C@H](O)c4ccccc4)nn3)O[C@]3(C(=O)N(Cc4ccc(N5C(=O)c6cccc7cccc5c67)cc4)c4ccccc43)[C@H]2C)cc1`, the values for the composite z-score (in assay [1]; with XIP peptide (Xip251-270)) were 1.02 (inactive) and 0.182, respectively. For the same compound, the z-score in assay [2] is -2.8; in assay [3], 0.474 (inactive); in assay [4], -0.506 (inactive); in assay [5], -0.524 (inactive).

`CCCN1C(=O)[C@@]2(CCC(=O)OC(C)(C)C)N=C(c3ccc(OCCCO)cc3)O[C@H]2c2ccccc21`: the composite z-score in assay [1] was 0.317 (inactive); in the assay on XIP peptide (Xip251-270), 0.563. Further, the z-score is -2.31 in assay [2], -3.53 (inactive) in assay [3], -0.0458 (inactive) in assay [4] and 0.261 (inactive) in assay [5].

As for `O=C1OCCC=C[C@H]2OC34C=CCN(Cc5ccccc5)C(=O)[C@H]3N(CCCCCCO)C(=O)[C@@H]4C12` (some centres not stated), the composite z-score in assay [1] was -0.271 (inactive); in the assay with XIP peptide (Xip251-270), 0.8. The z-score in assay [2] is 0.0921; in assay [3], -4.32 (inactive); in assay [4] it was 0.249 (inactive); in assay [5] it was 0.489 (inactive).

Turning to `CC(=O)NCCCC[C@@H]1NC(=O)[C@H]2C[C@@H](C(=O)NCCCCCC[N+](C)(C)C)[C@@H](c3cccc(OCCO)c3)N2C1=O`, the composite z-score was 1.87 (inactive) in assay [1] and 0.893 in the assay with XIP peptide (Xip251-270). The z-score in assay [2] was -1.26; in assay [3], -4.59 (inactive); in assay [4], -0.372 (inactive); in assay [5] it was -0.255 (inactive).

As to `[N-]=[N+]=NCc1ccccc1C[C@]1(C(=O)O)N=C(c2ccc(OCCCO)cc2)O[C@H]1c1ccccc1CN=[N+]=[N-]`, the composite z-score was 0.218 (inactive) in assay [1] and 0.746 in the assay on XIP peptide (Xip251-270). The z-score is -0.507 in assay [2], -4.69 (inactive) in assay [3], -0.0136 (inactive) in assay [4] and 0.306 (inactive) in assay [5].

Turning to `CC(C)c1ccc(NN2C(C(O)c3ccc(N(C)C)cc3)C=CC3C(=O)N(c4ccccc4)C(=O)C32)cc1` (configuration not stated), the composite z-score in assay [1] was -0.0313 (inactive); in the assay on XIP peptide (Xip251-270), 0.618. Besides, the z-score in assay [2] is -0.286; in assay [3] it was -2.2 (inactive); in assay [4], 0.148 (inactive); in assay [5] it was -0.072 (inactive).

In the case of `O=C1C2C=CC(C(O)c3cccs3)N(Nc3ccccc3F)C2C(=O)N1c1ccccc1` (configuration not stated), the composite z-score is -0.238 (inactive) in assay [1] and 0.111 with XIP peptide (Xip251-270). Besides, the z-score in assay [2] was 0.669; in assay [3] it was -4.17 (inactive); in assay [4], -0.143 (inactive); in assay [5], -0.299 (inactive).

On to `COC(=O)C(CC#Cc1ccc2c(c1)[C@]1(C(=O)N2)[C@H](c2ccc(OCCO)cc2)N2[C@H](c3ccccc3)[C@H](c3ccccc3)OC(=O)[C@H]2[C@@H]1C(=O)NC[C@H](O)c1ccccc1)C(=O)OC`, for which the figures for the composite z-score (in assay [1]; in the assay with XIP peptide (Xip251-270)) were 1.14 (inactive) and 0.836, respectively. Also, the z-score in assay [2] was -1.79; in assay [3], -0.715 (inactive); in assay [4], 0.0415 (inactive); in assay [5], 0.364 (inactive).

As for `Cc1ccc(F)cc1S(=O)(=O)N[C@@H]1CCN(Cc2ccc(-c3ccccc3)cc2)C1`, the values for the composite z-score (in assay [1]; with XIP peptide (Xip251-270)) were 0.765 (inactive) and 0.479, respectively. Also, the z-score was -1.89 in assay [2], -4.9 (inactive) in assay [3], -0.23 (inactive) in assay [4] and -0.0784 (inactive) in assay [5].

On to `CC(C)C(O)C1C=CC2C(=O)N(c3ccccc3)C(=O)C2N1Nc1ccc(C#N)cc1` (configuration not stated), for which the composite z-score in assay [1] is 0.613 (inactive); in the assay with XIP peptide (Xip251-270), 0.748. Also, the z-score in assay [2] is 0.207; in assay [3], -2.61 (inactive); in assay [4] it was -0.877 (inactive); in assay [5] it was -0.419 (inactive).

As for `COc1ccc(CCNC(=O)[C@@H]2c3ccccc3C(=O)N(Cc3ccc(OC(F)(F)F)cc3)[C@H]2c2ccc(CO)cc2)cc1`, the composite z-score in assay [1] was 0.987 (inactive); with XIP peptide (Xip251-270) it was 0.486. Besides, the z-score in assay [2] was -0.756; in assay [3] it was -4.53 (inactive); in assay [4] it was -0.232 (inactive); in assay [5], -0.312 (inactive).

Consider `COc1ccc(C(=O)Nc2cccc(CN3C(=O)[C@]4(O[C@H](CC(=O)N5CCC[C@H]5CO)[C@@H]([Si](C)(C)c5ccc(OC)cc5)[C@@H]4C)c4ccccc43)c2)cc1`, for which the figures for the composite z-score (in assay [1]; in the assay on XIP peptide (Xip251-270)) were 1.64 (inactive) and 0.687, respectively. Besides, the z-score in assay [2] was -1.34; in assay [3], -2.44 (inactive); in assay [4], -0.0977 (inactive); in assay [5], 0.131 (inactive).

As for `O=C1C2C=CC(C(O)c3ccc(-c4ccccc4)s3)N(n3cnnc3)C2C(=O)N1Cc1ccccc1` (configuration not stated), the results for the composite z-score (in assay [1]; in the assay with XIP peptide (Xip251-270)) were -0.457 (inactive) and 0.951, respectively. Besides, the z-score in assay [2] is -0.802; in assay [3], -2.98 (inactive); in assay [4], -0.295 (inactive); in assay [5] it was -0.514 (inactive).
